Results on 15 molecules are retold here after PubChem BioAssay.

For part of these data: Results with a measured potency or affinity are listed apart. Calls of active or inactive are those of the source. Unless noted, no rule for the calls is given here.

The target of experiment [1] is Cell division control protein 42 homolog (Homo sapiens) (UniProt P60953). Nature of the experiment: inhibition of fluorescent GTP binding to constitutively active Cdc42 – biochemical, multiplex bead flow cytometry, Bodipy-FL-GTP, dose response (AID 1333;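 active = fitted half-maximal concentration within the tested dose range, moderate curve steepness, a statistically real signal drop, and little compound fluorescence or tag-binding interference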). Background: A flow cytometer gives signals particle by particle.
Sequence of Cell division control protein 42 homolog (Homo sapiens) (P60953 whole entry, looked up): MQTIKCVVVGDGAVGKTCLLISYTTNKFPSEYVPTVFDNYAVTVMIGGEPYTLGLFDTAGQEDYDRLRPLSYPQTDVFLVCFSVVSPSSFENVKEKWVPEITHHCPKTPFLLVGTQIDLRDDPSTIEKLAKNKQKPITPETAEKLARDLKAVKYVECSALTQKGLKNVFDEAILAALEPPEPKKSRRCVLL
Experiment [2] has the same target. The experiment can be described thus: inhibition of fluorescent GTP binding to wildtype Cdc42 – biochemical, multiplex bead flow cytometry, Bodipy-FL-GTP, dose response (AID 1334;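 active = fitted half-maximal concentration within the tested range, moderate curve steepness, significant signal drop, and little compound fluorescence or bead-linkage interference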). The settings on record: bead-based flow cytometry, Bodipy-FL-GTP binding to GST-Cdc42; at 100 µM (top of the series) unless noted.
The target of experiment [3] is GTPase HRas (Homo sapiens) (UniProt P01112). Nature of the experiment: Ras wt fluorescent GTP loading blockade – biochemical, wildtype, multiplex bead flow cytometry, dose response (AID 1335;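 active = fitted half-maximal concentration within 10 nM to 100 µM, steepness 0.5 to 2, significant signal drop, low assay interference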). The note with it: bead-based flow cytometry, Bodipy-GTP binding to GST-Ras; at 100 µM (top of the series) unless noted.
Sequence of GTPase HRas (Homo sapiens) (P01112 whole entry, looked up): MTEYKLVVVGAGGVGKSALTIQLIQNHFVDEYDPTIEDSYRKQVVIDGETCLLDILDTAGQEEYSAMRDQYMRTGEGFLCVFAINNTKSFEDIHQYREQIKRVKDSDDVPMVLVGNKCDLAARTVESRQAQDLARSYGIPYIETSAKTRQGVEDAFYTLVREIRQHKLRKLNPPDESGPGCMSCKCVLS
The subject of experiment [4] is Ras-related protein Rab-7a (dog), GTP binding. The experiment can be described thus: blockers of fluorescent GTP binding to Rab7 – biochemical, wildtype, multiplex bead flow cytometry, dose response (AID 1336).
For experiment [5], the target named is Ras-related C3 botulinum toxin substrate 1 (Homo sapiens) (UniProt P63000). The experiment can be described thus: inhibition of wildtype Rac1 nucleotide loading – biochemical, multiplex bead flow cytometry, dose response (AID 1340;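 active = dose curve with midpoint inside tested range, moderate steepness, plateau gap beyond fit error, low compound glow and bead-link interference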). The note with it: GST-Rac1 beads, Bodipy-FL-GTP binding; at 100 µM (top of the series) unless noted.
Experiment [6] deals with GTPase HRas (Homo sapiens) (UniProt P01112). The experiment can be described thus: blockade of GTP loading onto mutant Ras – biochemical, activated mutant, multiplex bead flow cytometry, dose response (AID 1341;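 active = dose-response curve with midpoint inside the tested range, moderate steepness, significant amplitude and little compound fluorescence or bead-attachment interference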;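 also: GST-tagged constitutively activated Ras mutant immobilized on beads and multiplexed with other GTPases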).

Turning to `COc1cccc(OC)c1-c1nn2c(-c3cc(-c4ccccc4)n[nH]3)nnc2s1`, the outcome in experiment [1], in experiment [4] and in experiment [6] was inactive. Also, the fluorescence, percent of control (lower = inhibition) in experiment [2] turned out to be 131% [at 33.3 µM]. The GTP binding, percent of control in experiment [3] amounted to 1380%. Moreover, the GTP binding signal, raw median fluorescence (lower = inhibition) (MCF (arbitrary fluorescence units)) in experiment [5] was 438 [at 33.3 µM].

Regarding `Cc1cccc(CN2C(=O)N/C(=C/c3ccc(C)s3)C2=O)c1`, the result in experiment [1], in experiment [4] and in experiment [6] was inactive. Further, the fluorescence, percent of control (lower = inhibition) in experiment [2] was found to be 72%. Also, the GTP binding, percent of control in experiment [3] amounted to 82.5%. Besides, the GTP binding signal, raw median fluorescence (lower = inhibition) (MCF (arbitrary fluorescence units)) in experiment [5] stood at 201.

`Cc1cc([N+](=O)[O-])ccc1N=Nc1c(N)[nH]n(-c2ccccc2)c1=O`: the result in experiment [1], in experiment [4] and in experiment [6] was inactive. For the same molecule, the fluorescence, percent of control (lower = inhibition) in experiment [2] worked out at 38.4%. Moreover, in experiment [3], the GTP binding, percent of control turned out to be 85%. Moreover, the GTP binding signal, raw median fluorescence (lower = inhibition) (MCF (arbitrary fluorescence units)) in experiment [5] came out at 225.

`Cc1nnc(OC(C)C)c2nn(-c3ccccc3F)c(C)c12`: the outcome in experiment [1], in experiment [4] and in experiment [6] was inactive. Further, the fluorescence, percent of control (lower = inhibition) in experiment [2] worked out at 55.1%. For the same molecule, in experiment [3], the GTP binding, percent of control is 69.3%. The same molecule showed a GTP binding signal, raw median fluorescence (lower = inhibition) (MCF (arbitrary fluorescence units)) in experiment [5] of 0.

In the case of `CC(C)N(C)NC(=S)Nc1ccccc1`, the molecule was classed as inactive in experiment [1], in experiment [4] and in experiment [6]. The fluorescence, percent of control (lower = inhibition) in experiment [2] was found to be 53.9%. The GTP binding, percent of control in experiment [3] is 64.3%. The GTP binding signal, raw median fluorescence (lower = inhibition) (MCF (arbitrary fluorescence units)) in experiment [5] came out at 210.

Consider `Oc1c(CN2CCOCC2)ccc2ccccc12`, for which the molecule was called inactive in experiment [1], in experiment [4] and in experiment [6]. For the same molecule, the fluorescence, percent of control (lower = inhibition) in experiment [2] amounted to 36.2%. The molecule further came in with a GTP binding, percent of control in experiment [3] of 84.5%. Also, the GTP binding signal, raw median fluorescence (lower = inhibition) (MCF (arbitrary fluorescence units)) in experiment [5] stood at 250.

`CC1=C(C)CC(C(=O)c2cc(C)ccc2C)C(C(=O)O)C1` (stereo not given): the outcome in experiment [1], in experiment [4] and in experiment [6] was inactive. Moreover, the fluorescence, percent of control (lower = inhibition) in experiment [2] was 57.3%. In addition, the GTP binding, percent of control in experiment [3] came to 88.3%. This molecule had a GTP binding signal, raw median fluorescence (lower = inhibition) (MCF (arbitrary fluorescence units)) in experiment [5] of 31.

As to `COc1ccc([N+](=O)[O-])cc1NC(=S)NC(NC(=O)Cc1ccc(OC)c(OC)c1)C(Cl)(Cl)Cl` (stereo not given), the result in experiment [1], in experiment [4] and in experiment [6] was inactive. Moreover, the fluorescence, percent of control (lower = inhibition) in experiment [2] was determined as 75.7%. Besides, the GTP binding, percent of control in experiment [3] amounted to 139%. In experiment [5], this molecule showed a GTP binding signal, raw median fluorescence (lower = inhibition) (MCF (arbitrary fluorescence units)) of 151.

Consider `N#C/C(=C/c1ccc(N2CCCCCC2)o1)c1ccc(Cl)cc1`, for which the outcome in experiment [1], in experiment [4] and in experiment [6] was inactive. The fluorescence, percent of control (lower = inhibition) in experiment [2] stood at 127%. The molecule also gave a GTP binding, percent of control in experiment [3] of 205%. Moreover, the GTP binding signal, raw median fluorescence (lower = inhibition) (MCF (arbitrary fluorescence units)) in experiment [5] was determined as 210.

Regarding `C/C=C/c1ccccc1OCc1ccc(C(=O)O)o1`, the molecule was called inactive in experiment [1], in experiment [4] and in experiment [6]. Also, the fluorescence, percent of control (lower = inhibition) in experiment [2] came out at 180%. For the same molecule, in experiment [3], the GTP binding, percent of control was determined as 326%. Besides, in experiment [5], the GTP binding signal, raw median fluorescence (lower = inhibition) (MCF (arbitrary fluorescence units)) came out at 420.

As for `CC(C)OCCCn1c(=NC(=O)c2ccncc2)c(C#N)cc2c(=O)n3ccccc3nc21`, the molecule was classed as inactive in experiment [1], in experiment [4] and in experiment [6]. Also, the fluorescence, percent of control (lower = inhibition) in experiment [2] was determined as 88.2%. Also, the GTP binding, percent of control in experiment [3] turned out to be 160%. Moreover, the GTP binding signal, raw median fluorescence (lower = inhibition) (MCF (arbitrary fluorescence units)) in experiment [5] came out at 161.

Consider `O=c1c2c(-c3ccccc3)csc2nc2c3ccccc3c(NCCN3CCOCC3)nn12`, for which the molecule was called inactive in experiment [1], in experiment [4] and in experiment [6]. Also, the fluorescence, percent of control (lower = inhibition) in experiment [2] was 32.1%. The molecule also gave a GTP binding, percent of control in experiment [3] of 66.4%. The GTP binding signal, raw median fluorescence (lower = inhibition) (MCF (arbitrary fluorescence units)) in experiment [5] stood at 168.

Turning to `O=C(C#Cc1ccccc1)c1ccc([N+](=O)[O-])cc1`, the molecule was called inactive in experiment [1], in experiment [4] and in experiment [6]. Moreover, in experiment [2], the fluorescence, percent of control (lower = inhibition) was determined as 25.5%. Also, in experiment [3], the GTP binding, percent of control is 74.2%. Also, the GTP binding signal, raw median fluorescence (lower = inhibition) (MCF (arbitrary fluorescence units)) in experiment [5] came out at 264.

Turning to `O=C(O)C1=C[C@H](c2ccc(Br)cc2)C[C@H](OCc2ccc(CO)cc2)O1`, the result in experiment [1], in experiment [4] and in experiment [6] was inactive. Moreover, in experiment [2], the fluorescence, percent of control (lower = inhibition) was found to be 30.3%. For the same molecule, the GTP binding, percent of control in experiment [3] was 82.5%. For the same molecule, the GTP binding signal, raw median fluorescence (lower = inhibition) (MCF (arbitrary fluorescence units)) in experiment [5] is 230.

As to `Cc1cc(-c2n[nH]c(=S)n2/N=C/C(Cl)=C/c2ccccc2)n[nH]1`, the result in experiment [1], in experiment [4] and in experiment [6] was inactive. Besides, the fluorescence, percent of control (lower = inhibition) in experiment [2] came out at 33.9%. The same molecule yielded a GTP binding, percent of control in experiment [3] of 78.7%. This molecule also showed a GTP binding signal, raw median fluorescence (lower = inhibition) (MCF (arbitrary fluorescence units)) in experiment [5] of 229.
